Source: PubChem BioAssay AID2315 (National Center for Advancing Translational Sciences (NCATS), 2010)
Where “and” joins values, the source holds several entries; their conditions need not be identical. Equal values may be shown once. In all, about 290,000 compounds went through this assay and about 27,000 (9.3%) were called active. This is one part of a sample in which actives are shown more often than they occur. Unmarked numbers belong to inactive results. Cut-off read from the data, not from the text of the source: active = inhibition mostly above about 28% (no sharp cut-off); inactive = mostly below about 43%.

assay: A qHTS for Small Molecule Inhibitors of Shiga Toxin; conditions: Vero cells, Shiga toxin protein synthesis inhibition reporter; at 38.7 µM, hits give high values; note: 0% is about no effect

Compound	inhibition
COc1ccc(/C=N/Nc2cc(N3CCOCC3)nc(C)n2)c(OC)c1	6.01%
O=C(COc1cc2oc(=O)c3c(c2cc1Cl)CCC3)NCCCN1CCOCC1	-7.49%
COc1cccc(OCCOc2cccc(/C=N/n3cnnc3)c2)c1	41.7% (active)
COc1ccccc1C(=O)NC(=S)Nc1ccccc1N1CCCCC1	39.8% (active)
O=C(Nc1ccc(-c2nnc(-c3ccccc3)o2)cc1)C1CCCO1 (stereo not given)	93.5% (active)
COC(=O)c1sccc1NC(=O)c1csc2c1CCCC2	92.6%
O=[N+]([O-])c1ccc2c(c1)Nc1nc3ccccc3nc1N2	119% (active)
CCn1ccnc1CNC(=O)CC1C(=O)NCCN1CCCc1ccccc1 (stereo not given)	12.9%
N/C(=N\OC(=O)CC1CCCCC1)c1ccccc1	107% (active)
Brc1ccc(Nc2c3c(nc4ncnn24)CCC3)cc1	-2.6%
O=C(NCCCn1ccnc1)c1cc(Br)c(Br)s1	-8.29%
CCOc1cc(C(=S)N2CCOCC2)ccc1O	-8.19%
COc1ccc2nc(Nc3nc(-c4cc5ccccc5oc4=O)cs3)sc2c1	61.7%
COc1cc(NC(=O)c2cccs2)ccc1NC(=O)c1ccccc1Cl	39.7%
Cc1cc2cc(CNC(=O)c3ccc(S(=O)(=O)N4CCOCC4)cc3)ccc2[nH]1	-6.18%
CCOC(=O)N1CCN(S(=O)(=O)c2ccc(OC)cc2)CC1	-26%
O=C(Nc1cccc(F)c1)c1coc(=O)c(Br)c1	-10.4%
O=C(OCC(=O)N1CCCC1)c1ccco1	24.9%
CCn1cc(CN2CCC(C(=O)Nc3cccc(-c4cccc(Cl)c4)c3)CC2)c(C)n1	-29.7%
O=C(O)c1ccccc1NC(=O)c1ccccc1-c1ccccc1C(=O)O	-1.49%
CN(C)/C=C(/C(=O)c1ccc(Cl)cc1)S(=O)(=O)c1ccccc1	64.1% (active)
CC(C)(C)C(=O)Nc1ccc(-c2cn3cccnc3n2)cc1	32.2%
COc1ccc(S(=O)(=O)NC(C)C(=O)NCc2ccncc2)cc1Cl (stereo not given)	-1.67%
Cc1cc(NC(=O)CCC(=O)N(Cc2ccccc2)C(C(=O)NC2CCCC2)c2ccc(C)o2)no1 (stereo not given)	11.3%

Compound	inhibition
Nc1ccc(-c2sc(N)nc2-c2ccccc2)cc1	-12.4%
COc1ccc(-c2cc(C(=O)NCCCn3ccnc3)no2)cc1	46.8%
Cc1cc(C)c2nc3nc(C)cc(C)c3c(N)c2c1	32.6% (active)
COc1ccc(N2CCN(C(=O)/C(C#N)=C/c3ccccc3)CC2)cc1	33.9%
COc1ccccc1C(=O)Nc1ccc(OCc2nnc3c4ccccc4c(C)nn23)cc1	6.17%
Nc1nnnn1CC(=O)N/N=C/c1ccc(-c2cccc(Cl)c2)o1	14.1%
O=C(NCc1ccccc1Cl)C1CCCN1S(=O)(=O)c1ccc(F)cc1 (stereo not given)	-12.5%
Cc1cc(C)c2c(-c3ccc(F)cc3)c(C#N)c(=O)n(C)c2n1	-4.95%
Cc1ccnc(NS(=O)(=O)c2ccc(NC(=O)c3oc4ccccc4c3C)cc2)n1	-19.8%
O=C(Nc1ccnn1C1CCN(C/C=C/c2ccc(F)cc2)CC1)C1CCCC1	12%
O=C(Oc1ccc(Br)cc1)c1cccnc1	22.6%
COc1cc(CCC(=O)Nc2ccncc2Cl)cc(OC)c1OC	-2.22%
COc1cc2c(cc1OC)C(c1cccc([N+](=O)[O-])c1)=NCC2	-8.7%
CCN1C(=NCCc2cccnc2)N[C@@H](c2ccccc2)[C@H](C(=O)OC)[C@H]1C	12.2% and -9.8%
Cc1cc(N/N=C/c2ccccc2F)c2ccccc2n1	26.9%
CN(CC(=O)Nc1ccc(F)cc1)C(=O)c1ccc(-c2ccc(Cl)cc2)o1	5.28%
Cc1c(Cl)cccc1NC(=O)NCCCN1CCCC1=O	29.4%
COC(=O)c1c(NC(=O)C(=O)N2CCCCC2)sc2c1CC(C)(C)OC2	-9.37%
COC(=O)c1sc(-c2ccc(C(C)(C)C)cc2)cc1NC(=O)/C=C/C(=O)O	108% (active)
CCc1ccc(-c2cc(C)no2)cc1S(=O)(=O)NCCc1ccc(S(N)(=O)=O)cc1	-11%
COc1ccc(C2CC(O)(c3ccccc3)Oc3cc(C)cc(C)c32)cc1 (stereo not given)	17.1%
S=C(Nc1ccc(Cl)cc1Cl)N1CCCC1	88.2% (active)
Cc1c(CNCCc2ccccc2)c(C(=O)O)c(C)n1-c1ccccc1	-0.721%
O=C(CN1CCc2cc3c(cc2C1)OCCCO3)Nc1ccccc1	18.6%

Compound	inhibition
CCCn1c(C(O)c2ccc(OCC)cc2)nc2ccccc21 (stereo not given)	-6.45%
CCOC(=O)c1c(C)[nH]c2c1-c1ccccc1C(=O)C2=O	31.2%
Cc1ccc(Nc2nnc(SCc3ccccc3)s2)cc1	78.2% (active)
Cn1cc([N+](=O)[O-])c(C(=O)Nc2cnn(Cc3ccc(F)cc3)c2)n1	7.88%
Cc1ccc(/C=N/NC(=O)Cn2nc(C)c(Br)c2C)o1	-6.63%
CCS(=O)(=O)c1ccc2oc(SCC(=O)N3c4ccccc4CC3C)nc2c1 (stereo not given)	-14.6%
Cc1ccc(CS(=O)Cc2ccc(C(=O)N3CCOCC3)o2)cc1 (stereo not given)	-2.85%
CCN(CC)/[N+]([O-])=N/Oc1cc(O/[N+]([O-])=N/N2CCCC2CO)c([N+](=O)[O-])cc1[N+](=O)[O-] (stereo not given)	-5.78%
O=C(NC1CCCCC1)C1CCC(CNS(=O)(=O)c2ccccc2)CC1 (stereo not given)	2.14%
O=C(NCCCO)c1cc2c([nH]c3ccccc32)c(-c2ccc(F)cc2)n1	-5.91%
Cc1nn(-c2ccccc2)c(-n2cccc2)c1C(=O)O	-10.5%
CCOc1ccc(C(=O)Nc2cc(OC)ccc2OC)cc1	25.5%
Cc1cc(C(=O)OCC(=O)Nc2nnc(C(C)C)s2)c2ccccc2n1	-2.62%
Cc1nn(CC(=O)Nc2ccc(F)cc2)c(=O)c2ccccc12	-1.35%
C/C(=N/NC(=S)Nc1ccccc1)c1ccc2c(c1)OCO2	67.4%
COc1ccc(OCc2cc(C(=O)N3CCCC3)no2)c2ccccc12	147% (active)
CN(C(=O)CCNC(=O)Cn1ccc2ccccc2c1=O)c1ccc(Br)cc1	-19.7%
COc1cccc(NCCC(=O)c2cccc([N+](=O)[O-])c2)c1	67.3% (active)
CC(C)(C)OC(=O)N/N=C/c1cn(-c2ccccc2)nc1-c1cccnc1	-2.23%
O=C(Nc1cccnc1)c1cc2cc(Br)ccc2oc1=O	28.7%
CC(C)c1ccc(S(=O)(=O)NC2CCCC2)cc1	-8.49%
O=C(O)c1ccc(S(=O)(=O)N2CCOCC2)o1	-9.6%
COc1ccc(C(=O)NC2=NCCS2)c(OC)c1	42% (active)
O=C(CNC(=O)c1ccc(F)cc1)c1ccccc1	90.2% (active)

Compound	inhibition
Cc1cccc(NC(=O)CSc2nc3[nH]ncc3c(=O)[nH]2)c1	-11.6%
O=C(O)c1ccc(-n2nc(-c3ccccc3)c3ccccc3c2=O)cc1	17.9%
COc1cc(/C=N/NC(=S)Nc2cccnc2)cc(OC)c1O	-4.42%
NC(=O)CSc1nnc(NC(=O)c2ccc(Br)o2)s1	15.2%
N#C/C(=C/c1ccc(-c2ccccc2[N+](=O)[O-])o1)C(=O)NCCN1CCCCC1	6.58%
CCOC(=O)CSc1nnc(CNc2ccc(F)cc2)o1	-20.4%
C/C(=N\N1CCN(Cc2ccc(C)cc2)CC1)c1ccco1	31.8% (active)
Cc1ccnc(N2C(=O)c3ccc([N+](=O)[O-])cc3C2=O)c1	2.61%
Cc1ccc2cc3cc(C(=O)N4CCCCCC4)oc3nc2c1	88.9% (active)
CCn1c(SCCC(C)C)nnc1-c1c[nH]c2ccccc12	-3.59%
COc1ccc(CN(C)C(=O)CC(c2ccccc2)c2ccccc2)cc1	6.72%
Cc1ccc(C)c(N2CCN(C(=O)Cn3ncn4cccc4c3=O)CC2)c1	-2.82%
CC(=O)c1ccc(NC(=O)Nc2ccc([N+](=O)[O-])cc2C)cc1	-6.96%
O=C(O)c1ccccc1-c1ccccc1C(=O)Nc1ccccc1Br	10.4%
CCCCC(=O)Nc1c2c(nn1-c1ccc([N+](=O)[O-])cc1)CS(=O)(=O)C2	19.5%
O=C(NCC1CCCO1)c1cc2c([nH]c3ccccc32)c(-c2ccc(F)cc2)n1 (stereo not given)	-7.75%
O=C(NC1Cc2ccccc2C1)c1cc(COc2cccc(C(F)(F)F)c2)on1	-0.154%
O=C(Nc1ccc2c(c1)OCCO2)c1ccoc1	65.2% (active)
COc1ccc2c(c1OC)C(=O)c1ccccc1C2=O	16.6%
CSCc1ccc(C(=O)Nc2cc(C)cc(C)c2)cc1	39% (active)
O=C(O)c1ccc(NC(=O)c2cn(-c3ccccc3)nc2-c2ccc(Cl)cc2)cc1	24.5%
O=C1NC(c2cccc(Cl)c2)Nc2ccccc21 (stereo not given)	18.4%
O=C(NCCc1c[nH]c2ccccc12)c1cc2ccccc2oc1=O	121% (active)
